Reference: PubChem BioAssay
Active and inactive are the calls of the source. Unless noted, no rule for the calls is given here.

Legend:
[1] = A549 cell viability effects, profiling panel, calcein-AM fluorescence, 48 h, basal (AID 1162); settings: higher = more signal; also: test concentration not given here
[2] = adipocyte viability effects, profiling panel, cell-based, 3T3-L1 adipocytes, calcein-AM fluorescence, 48 h, basal (AID 1163); settings: 3T3-L1 adipocytes viability, higher = more signal; also: test concentration not given here
[3] = HepG2 cell viability effects, profiling panel, calcein-AM fluorescence, 48 h, basal (AID 1164); settings: higher = more signal; also: test concentration not given here
[4] = MM1S cell viability effects, profiling panel, calcein-AM fluorescence, 48 h, basal (AID 1165); settings: higher = more signal;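 also: viability of MM1S multiple myeloma cells under basal unstimulated conditions; test concentration not given here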
[5] = basal RPMI8226 viability, no added stimulus, profiling panel, cell-based, calcein-AM fluorescence, 48 h, PK04 Diversity Set (AID 1166); settings: RPMI8226 myeloma viability, higher = more signal;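 also: cells grown under basal conditions without added stimulus; test concentration not given here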
[6] = basal HepG2 mitochondrial membrane potential changes, profiling panel, cell-based, JC-1 fluorescence, 24 h, 100 nL compound (AID 1167); settings: higher = more signal; also: test concentration not given here
[7] = basal 3T3-L1 adipocyte mitochondrial potential changes, profiling panel, cell-based, JC-1 fluorescence, 3T3-L1 adipocytes, 24 h, 100 nL compound (AID 1168); settings: JC-1 mitochondrial fluorescence, higher = more signal, called active from +8 up or from −8 down; also: test concentration not given here
[8] = basal RPMI8226 mitochondrial membrane potential changes, profiling panel, cell-based, JC-1 fluorescence, 24 h, 100 nL compound (AID 1169); settings: RPMI8226 myeloma, JC-1 mitochondrial potential fluorescence, higher = more signal; also: test concentration not given here
[9] = basal MM1S mitochondrial membrane potential changes, profiling panel, cell-based, JC-1 fluorescence, 24 h, 100 nL compound (AID 1170); settings: higher = more signal; also: test concentration not given here
[10] = A549 lung cancer cell viability effects, profiling panel, resazurin fluorescence, 24 h, PK04 Diversity Set (AID 1171); settings: higher = more signal, called active from +8 up or from −8 down; also: test concentration not given here
[11] = HepG2 liver cancer cell viability effects, profiling panel, resazurin fluorescence, 24 h, PK04 Diversity Set (AID 1172); settings: higher = more signal; also: test concentration not given here
[12] = basal S. cerevisiae growth modulation, no modifier, primary screen, OD600, strain BY4716, 24 h, basal condition (AID 1173); settings: OD600, 24 h, higher = more signal, called active from +8 up or from −8 down
[13] = MM1S myeloma cell viability, profiling panel, resazurin fluorescence, basal, 24 h, PK04 Diversity Set (AID 1174); settings: higher = more signal, called active from +8 up or from −8 down;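 also: MM1S multiple myeloma cell line; test concentration not given here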
[14] = target: Dihydroorotate dehydrogenase (quinone), mitochondrial (Plasmodium falciparum (isolate 3D7)) (UniProt Q08210); experiment: PfDHODH enzyme inhibitors, primary screen, biochemical, C-terminal His tag, absorbance 600 nm (AID 1175); settings: DCIP absorbance 600 nm, higher = more signal, called active from +8 up or from −8 down;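 also: recombinant parasite enzyme with a five histidine tag at its C terminus; test concentration not given here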
Sequence of Dihydroorotate dehydrogenase (quinone), mitochondrial (Plasmodium falciparum (isolate 3D7)) (Q08210 whole entry, looked up): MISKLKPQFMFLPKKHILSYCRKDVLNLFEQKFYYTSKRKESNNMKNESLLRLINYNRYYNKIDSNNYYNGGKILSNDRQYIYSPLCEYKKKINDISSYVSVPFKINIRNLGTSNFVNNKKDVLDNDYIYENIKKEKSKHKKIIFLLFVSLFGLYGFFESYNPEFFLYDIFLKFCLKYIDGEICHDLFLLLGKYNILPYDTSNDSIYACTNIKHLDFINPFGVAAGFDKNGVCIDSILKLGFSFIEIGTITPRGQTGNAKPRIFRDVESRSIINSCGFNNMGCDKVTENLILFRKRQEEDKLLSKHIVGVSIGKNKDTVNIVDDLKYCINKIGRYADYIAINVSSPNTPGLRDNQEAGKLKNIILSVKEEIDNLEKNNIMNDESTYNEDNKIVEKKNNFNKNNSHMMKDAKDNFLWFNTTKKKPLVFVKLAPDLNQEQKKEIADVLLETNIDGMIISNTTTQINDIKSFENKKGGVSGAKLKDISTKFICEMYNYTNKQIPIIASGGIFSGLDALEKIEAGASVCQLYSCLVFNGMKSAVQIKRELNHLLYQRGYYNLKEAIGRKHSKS

[15] = P. aeruginosa biofilm formation inhibitors, primary screen, strain PAO1, LB-PBS medium, absorbance 600 nm (AID 1176); also: test concentration not given here; settings: P. aeruginosa PAO1 growth/biofilm, A600, 12 h; higher = more signal
[16] = S. cerevisiae RM11-1a growth modifiers, primary screen, strain RM11-1a, OD600, basal, 24 h (AID 1177); settings: OD600, 24 h, higher = more signal, called active from +8 up or from −8 down;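 also: cultures grown under basal conditions with no added stressor; test concentration not given here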
[17] = E. coli acrAB mutant growth effects, primary screen, E. coli filamentation inducers, strain DRC39, OD650, 24 h (AID 1178); settings: higher = more signal, called active from +8 up or from −8 down;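 also: growth measured as culture turbidity by optical density at 650 nm; test concentration not given here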
[18] = E. coli acrAB mutant growth effects, primary screen, E. coli filamentation inducers, strain DRC39, OD650, 48 h (AID 1179);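 also: screen aims at cell division blockers that make cells filament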; settings: E. coli DRC39 delta-acrAB growth, higher = more signal, called active from +8 up or from −8 down
[19] = RPMI8226 myeloma cell viability, profiling panel, resazurin fluorescence, basal, 24 h, PK04 Diversity Set (AID 1180); settings: higher = more signal;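 also: RPMI8826 multiple myeloma cell line at 5000 cells per well; test concentration not given here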
[20] = target: E3 ubiquitin-protein ligase XIAP (Homo sapiens) (UniProt P98170); experiment: XIAP binders, primary screen, biophysical, small-molecule microarray, fluorescence 635 nm (AID 1181); settings: small-molecule microarray binding, higher = more signal;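 also: score merges 667 nm emission and signal to noise over triplicate slides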
Sequence of E3 ubiquitin-protein ligase XIAP (Homo sapiens) (P98170 whole entry, looked up): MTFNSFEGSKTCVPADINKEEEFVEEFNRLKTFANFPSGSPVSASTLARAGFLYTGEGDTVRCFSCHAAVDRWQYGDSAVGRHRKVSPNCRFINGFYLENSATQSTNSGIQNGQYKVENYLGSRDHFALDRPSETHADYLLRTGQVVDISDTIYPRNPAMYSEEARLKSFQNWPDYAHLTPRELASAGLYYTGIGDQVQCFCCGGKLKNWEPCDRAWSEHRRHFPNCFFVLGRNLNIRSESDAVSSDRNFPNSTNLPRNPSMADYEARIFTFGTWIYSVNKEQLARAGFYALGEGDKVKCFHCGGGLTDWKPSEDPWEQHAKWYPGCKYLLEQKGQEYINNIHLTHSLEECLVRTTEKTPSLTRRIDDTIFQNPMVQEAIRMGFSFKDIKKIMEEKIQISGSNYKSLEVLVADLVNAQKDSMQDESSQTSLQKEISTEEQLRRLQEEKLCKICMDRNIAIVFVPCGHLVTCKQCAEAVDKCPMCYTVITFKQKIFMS

| Compound | z-score [1] | z-score [2] | z-score [3] | z-score [4] | z-score [5] | z-score [6] | z-score [7] | z-score [8] | z-score [9] | z-score [10] | z-score [11] | z-score [12] | z-score [13] | composite z-score [14] | z-score [15] | z-score [16] | z-score [17] | z-score [18] | z-score [19] | composite z-score [20] |
| --- | --- | --- | --- | --- | --- | --- | --- | --- | --- | --- | --- | --- | --- | --- | --- | --- | --- | --- | --- | --- |
| COc1ccc(O[C@H]2C=C[C@@H](c3ccccc3)O[C@@H]2COC(=O)CCC(C)=NO[C@@H]2O[C@H](COC(C)=O)[C@@H](OC(C)=O)[C@H](OC(C)=O)[C@H]2OC(C)=O)cc1 | -0.502 | 0.0711 | -0.574 | -0.794 | -0.433 | -1.05 | -0.882 (inactive) | 0.722 | -0.375 | 0.363 (inactive) | 0.0729 | 1.64 (inactive) | -0.169 (inactive) | 0.671 (inactive) | -0.585 (inactive) | 1.37 (inactive) | 0.486 (inactive) | 0.167 (inactive) | 0.111 | 0.461 |
| CC(C)CON=C1C[C@@H](O)[C@@H](O)[C@@H]2[C@@H]3C(=O)N(C(C)(C)C)C(=O)[C@@H]3CC[C@H]12 | 0.539 | -0.519 | -0.248 | 0.246 | 0.0151 | -0.772 | -0.697 (inactive) | -0.369 | -0.465 | -0.77 (inactive) | -0.184 | 0.528 (inactive) | -0.426 (inactive) | 0.15 (inactive) | -0.613 (inactive) | -0.131 (inactive) | 0.366 (inactive) | 0.476 (inactive) | -0.246 | -0.102 |
| CC(C)[C@@H](OCc1ccccc1)[C@H](C)C=NOC[C@@H](O)COCc1ccco1 | -0.695 | 0.0863 | -0.893 | -1.05 | -1.09 | -1.83 | -1.25 (inactive) | -0.298 | -0.368 | -0.185 (inactive) | -0.314 | -11.9 (active) | -0.911 (inactive) | -0.585 (inactive) | 0.429 (inactive) | -1.12 (inactive) | 0.7 (inactive) | 0.43 (inactive) | -0.885 | -0.0172 |
| COC(=O)[C@@H]1CC[C@H](C)[C@@H](c2ccc(C)cc2)N1C(=O)c1ccc(C=NO[C@@H]2O[C@H](COC(C)=O)[C@@H](OC(C)=O)[C@H](OC(C)=O)[C@H]2OC(C)=O)cc1 | -1.3 | 0.216 | -0.373 | -0.82 | -1.17 | 2.74 | 0.28 (inactive) | -0.139 | 0.155 | 0.855 (inactive) | -0.124 | 0.786 (inactive) | 0.952 (inactive) | -2.7 (inactive) | -0.172 (inactive) | 0.178 (inactive) | -1.44 (inactive) | -1.65 (inactive) | 0.369 | 0.0131 |
| C#CCCCON=C1[C@H]2CCn3c(=O)n(C)c(=O)n3[C@H]2[C@H](O)[C@@H]2O[C@H]12 | 0.0083 | -0.421 | 0.716 | -0.85 | -0.801 | 0.398 | 0.206 (inactive) | -0.253 | 0.00711 | -0.576 (inactive) | -1.33 | -0.492 (inactive) | -1.59 (inactive) | -0.511 (inactive) | -0.568 (inactive) | 0.956 (inactive) | 0.0518 (inactive) | 0.385 (inactive) | -1.93 | -0.391 |
| CCN1C(=O)[C@H]2[C@H]3[C@H](O)[C@H](O)CC(=NOC[C@H]4O[C@H](c5ccccc5)C=C[C@@H]4Oc4ccc(OC)cc4)[C@@H]3CC[C@H]2C1=O | 0.964 | -0.471 | 0.644 | -1.98 | -2.23 | -0.627 | 0.0264 (inactive) | -1.24 | -0.409 | -0.531 (inactive) | -0.985 | -0.933 (inactive) | -0.641 (inactive) | -0.953 (inactive) | 0.241 (inactive) | 0.635 (inactive) | 0.602 (inactive) | 0.923 (inactive) | -1.04 | 0.0617 |
| CSCC[C@@H]1NC(=O)CC=C[C@@H](C)COC(=O)[C@@H](C)COC1=O | 0.63 | 0.115 | 1.47 | 0.269 | 0.341 | 0.852 | 0.0903 (inactive) | -0.994 | -0.122 | 0.377 (inactive) | 0.414 | -0.739 (inactive) | 0.574 (inactive) | 0.0037 (inactive) | -0.708 (inactive) | -0.24 (inactive) | 0.422 (inactive) | -0.962 (inactive) | 0.249 | -0.0525 |
| CCc1cc2c(nc1CC)CCN(CCC(C)=NO[C@H](C)c1cn([C@@H]3COC[C@H]3O)nn1)C2 | 0.821 | -0.744 | 1.75 | 0.546 | -0.329 | 0.338 | 0.367 (inactive) | -0.121 | -0.676 | -0.574 (inactive) | -0.51 | 0.485 (inactive) | -1.4 (inactive) | -0.0125 (inactive) | -0.643 (inactive) | 0.431 (inactive) | 0.415 (inactive) | 0.741 (inactive) | -0.828 | 0.0368 |
| CO[C@H]1COC(=O)[C@@H]2CCCN2C(=O)CC=C[C@@H](C)[C@H](OC)COC(=O)[C@@H](OCc2ccccc2)C=C[C@@H]1C | -0.622 | 0.852 | 0.305 | 0.41 | -0.697 | 0.887 | 0.377 (inactive) | 0.0666 | -0.305 | 0.0375 (inactive) | -0.416 | -1.72 (inactive) | 1.58 (inactive) | -2.88 (inactive) | -1.01 (inactive) | -0.965 (inactive) | 0.421 (inactive) | 0.29 (inactive) | 0.552 | -0.284 |
